We go through 7 compounds from PubChem BioAssay (NCI).

Test systems include EKVX NSCLC; SN12C renal; UO-31 renal; TK-10 renal; ACHN renal; CAKI-1 renal; A498 renal; CCRF-CEM leukemia; MOLT-4 leukemia; SR leukemia; RPMI-8226 leukemia; OVCAR-8 ovarian; OVCAR-5 ovarian; OVCAR-4 ovarian; SK-OV-3 ovarian; IGROV1 ovarian; OVCAR-3 ovarian; HS 578T breast; NCI/ADR-RES ovarian; T-47D breast.
What all share (test): NCI-60 one-dose screen, 48 h (100 = growth as untreated, 0 = no growth, -100 = all killed)
Holding throughout (settings): 10 µM unless noted

The panel holds about 83,000 compounds, 20% with a hit somewhere; the sample as a whole holds those more often.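 How to read the values: 0–100, growth inhibition (40 = 60% inhibited); 0, no net growth; -100 to 0, cell death (-40 = 40% of starting cells died; -100 = all dead).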 Unmarked numbers belong to inactive results. Calls of active or inactive are those of the source. How the source made its calls: active means growth percent below 10; inactive means the rest.

Turning to `NS(=O)(=O)c1cccc(Nc2nc(SCC(=O)c3ccc(Cl)cc3)nc3ccccc23)c1`, the growth with EKVX NSCLC is 77.4%; in the experiment with SN12C renal it was 63.4%; in the experiment on UO-31 renal, 84.2%; in the experiment with TK-10 renal it was 123%; with ACHN renal, 77.6%; in the experiment with CAKI-1 renal it was 62.3%. Moreover, the growth is 85.2% in the experiment on A498 renal; 85.7% with CCRF-CEM leukemia; 82.8% with MOLT-4 leukemia; 59.2% with SR leukemia; 65.4% in the experiment on RPMI-8226 leukemia; 39.9% with OVCAR-8 ovarian. The growth was 116% in the experiment on OVCAR-5 ovarian; 22.5% in the experiment on OVCAR-4 ovarian; 103% in the experiment on SK-OV-3 ovarian; 76.3% in the experiment with IGROV1 ovarian; 85.8% with OVCAR-3 ovarian; 43.5% in the experiment on HS 578T breast. In addition, the growth in the experiment on NCI/ADR-RES ovarian was 91.1%; in the experiment on T-47D breast, 63.3%.
`Cc1sc2c(c1C)c(=O)nc1c(-c3nc(-c4ccc(F)cc4)no3)n[nH]n12`: the growth with EKVX NSCLC was 95.2%; in the experiment on SN12C renal, 98.2%; in the experiment on UO-31 renal, 88.1%; in the experiment with TK-10 renal it was 122%; in the experiment with ACHN renal it was 96.5%; in the experiment with CAKI-1 renal, 92.8%. Moreover, the growth in the experiment on A498 renal is 98.6%; with CCRF-CEM leukemia, 104%; with MOLT-4 leukemia, 104%; in the experiment on SR leukemia, 97.6%; in the experiment with RPMI-8226 leukemia, 108%; with OVCAR-8 ovarian, 104%. In addition, the growth in the experiment on OVCAR-5 ovarian was 103%; in the experiment on OVCAR-4 ovarian it was 112%; in the experiment with SK-OV-3 ovarian, 101%; in the experiment on IGROV1 ovarian, 102%; in the experiment with OVCAR-3 ovarian, 121%; with HS 578T breast, 105%. In addition, the values for the growth with NCI/ADR-RES ovarian and in the experiment on T-47D breast were 109% and 95.5%, respectively.
Regarding `CC(C)(C)Nc1nc2c(OCCc3ccccc3)cccn2c1-c1ccccc1Cl`, the growth is 6.5% (active) in the experiment with EKVX NSCLC; 0.779% (active) with SN12C renal; -14% (active) in the experiment on UO-31 renal; 10.6% with TK-10 renal; 4.1% (active) in the experiment on ACHN renal; -6.8% (active) with CAKI-1 renal. For the same compound, the growth with A498 renal is -23% (active); in the experiment on CCRF-CEM leukemia, 1.24% (active); with MOLT-4 leukemia, -21.5% (active); in the experiment with SR leukemia, -14.6% (active); in the experiment with RPMI-8226 leukemia, -25.8% (active); in the experiment on OVCAR-8 ovarian, 9.35% (active). Further, the growth in the experiment on OVCAR-5 ovarian is 10.9%; with OVCAR-4 ovarian it was 13.5%; with SK-OV-3 ovarian, -22.7% (active); in the experiment on IGROV1 ovarian it was 5.74% (active); in the experiment with OVCAR-3 ovarian, 8.2% (active); with HS 578T breast it was -1.74% (active). Also, the growth in the experiment with NCI/ADR-RES ovarian was 5.82% (active); with T-47D breast it was 10.3%.
`Cc1ccccc1NC(=O)/C=C/c1ccc(OCCOc2ccc3c(C)cc(=O)oc3c2)cc1`: the growth in the experiment with EKVX NSCLC was 107%; with SN12C renal, 91.5%; in the experiment with UO-31 renal it was 99.6%; in the experiment on TK-10 renal it was 132%; in the experiment with ACHN renal it was 89.4%; in the experiment on CAKI-1 renal, 95.1%. Further, the growth is 81.3% in the experiment on A498 renal; 95.7% with CCRF-CEM leukemia; 93.2% in the experiment with MOLT-4 leukemia; 61.3% with SR leukemia; 94% in the experiment on RPMI-8226 leukemia; 64.9% in the experiment on OVCAR-8 ovarian. The growth with OVCAR-5 ovarian was 103%; with OVCAR-4 ovarian, 75.5%; in the experiment with SK-OV-3 ovarian, 77.6%; in the experiment with IGROV1 ovarian, 103%; in the experiment on HS 578T breast, 61.2%; with NCI/ADR-RES ovarian, 84.6%. Besides, the growth with T-47D breast was 84.1%.
As for `CCOc1ccc([C@H]2C(C(=O)c3ccc(Cl)cc3)C3(N[C@@H]2c2ccccc2)C(=O)Nc2ccc(Br)cc23)cc1` (some centres not stated), the growth is 33.6% in the experiment with EKVX NSCLC; 6.51% (active) in the experiment with SN12C renal; 32.7% with UO-31 renal; 53.4% in the experiment with TK-10 renal; 10.7% with ACHN renal; 31.8% in the experiment with CAKI-1 renal. Further, the growth was 46.7% in the experiment with A498 renal; 34.9% in the experiment with CCRF-CEM leukemia; 2.38% (active) in the experiment on MOLT-4 leukemia; -24% (active) in the experiment on SR leukemia; 23.5% in the experiment on RPMI-8226 leukemia; 38% in the experiment with OVCAR-8 ovarian. Moreover, the growth in the experiment with OVCAR-5 ovarian was 51.2%; in the experiment with OVCAR-4 ovarian, 45.5%; with SK-OV-3 ovarian it was 58.6%; in the experiment on IGROV1 ovarian, 13.5%; with OVCAR-3 ovarian it was -29.5% (active); in the experiment with HS 578T breast, 46.1%. The growth is 64.7% with NCI/ADR-RES ovarian and 31.4% with T-47D breast.
For the compound `COc1ccc(N/N=C/c2c(-c3ccc(S(C)(=O)=O)cc3)nc3ccccn23)cc1`, the growth with EKVX NSCLC is 69.2%; in the experiment on SN12C renal, 49.8%; in the experiment with UO-31 renal it was 30.2%; in the experiment with TK-10 renal, 57.3%; with ACHN renal, 32.2%; in the experiment with CAKI-1 renal, 20.3%. In addition, the growth with A498 renal is 35.6%; in the experiment on CCRF-CEM leukemia, 32%; in the experiment on MOLT-4 leukemia it was 18.6%; with SR leukemia, 57.1%; in the experiment with RPMI-8226 leukemia, 32.2%; in the experiment on OVCAR-8 ovarian, 49.1%. The growth in the experiment with OVCAR-5 ovarian was 67.4%; in the experiment on OVCAR-4 ovarian, 42.1%; in the experiment on SK-OV-3 ovarian it was 62.2%; in the experiment with IGROV1 ovarian, 51.9%; in the experiment with HS 578T breast it was 62.4%; in the experiment with NCI/ADR-RES ovarian, 34%. In addition, the growth in the experiment on T-47D breast is 26.2%.
Regarding `CN1CCN(Cc2ccc(NC(=O)c3cncc(C#Cc4cnc5ccc(N6CCSCC6)nn45)c3)cc2C(F)(F)F)CC1`, the growth in the experiment on EKVX NSCLC was -47.1% (active); in the experiment on SN12C renal, -69.5% (active); with UO-31 renal it was -11.5% (active); in the experiment on TK-10 renal, -25.9% (active); with ACHN renal, -91.4% (active); in the experiment with CAKI-1 renal, -26.7% (active). Besides, the growth in the experiment with A498 renal was -81.9% (active); in the experiment on CCRF-CEM leukemia it was 3.28% (active); with SR leukemia it was -31.9% (active); with RPMI-8226 leukemia it was -7.39% (active); in the experiment on OVCAR-8 ovarian, -67.7% (active); in the experiment with OVCAR-5 ovarian, -22.4% (active). In addition, the growth with OVCAR-4 ovarian was -13.7% (active); with SK-OV-3 ovarian it was -19.8% (active); with IGROV1 ovarian it was -9.25% (active); in the experiment on OVCAR-3 ovarian it was -59.6% (active); with HS 578T breast, -24.7% (active); with NCI/ADR-RES ovarian, -11.6% (active). The growth in the experiment on T-47D breast was 34.1%.
